Measurements published in PubChem BioAssay (EPA / NIEHS).
Calls of active or inactive are those of the source. Rule for the calls: active = hit-call score of the fitted dose curve at least 0.9, where 1 is the maximum; inactive = score below 0.9.

Key:
[1] = ATG_CRE_CIS: Attagene CIS-FACTORIAL HepG2 Assay for human cAMP Responsive Element (CRE) binding protein 3 (AID 2282926); conditions: HepG2 CRE cis-reporter, Attagene multiplexed mRNA; actives raise or lower the signal
Method in brief: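 We dosed HepG2 cells bearing multiple cis-promoter reporter units for 24 h and measured reporter mRNA by RT-PCR with capillary electrophoresis detection. Bidirectional concentration-response fitting used DMSO as negative control.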

[2] = molecular target: CCAAT/enhancer-binding protein beta (Homo sapiens) (UniProt P17676); experiment: ATG_C_EBP_CIS: Attagene CIS-FACTORIAL HepG2 Assay for human CCAAT/Enhancer Binding Protein (C/EBP) beta (AID 2282927); conditions: HepG2 Attagene cis-factorial transcription factor reporter; actives raise or lower the signal
CCAAT/enhancer-binding protein beta (Homo sapiens), sequence (P17676 whole entry, looked up, the tested form may be a part): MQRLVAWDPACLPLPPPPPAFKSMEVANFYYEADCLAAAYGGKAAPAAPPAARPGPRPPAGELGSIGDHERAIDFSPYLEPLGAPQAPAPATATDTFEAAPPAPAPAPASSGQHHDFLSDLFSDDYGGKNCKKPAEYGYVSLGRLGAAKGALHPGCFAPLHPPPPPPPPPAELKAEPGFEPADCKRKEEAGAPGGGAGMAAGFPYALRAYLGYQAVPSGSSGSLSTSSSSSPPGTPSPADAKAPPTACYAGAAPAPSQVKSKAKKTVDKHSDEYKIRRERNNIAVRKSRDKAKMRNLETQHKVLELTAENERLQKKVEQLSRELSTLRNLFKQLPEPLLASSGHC
Method in brief: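 Endogenous C/EBPb-driven reporter transcripts measured in transfected human HepG2 cells at 24 h via RT-PCR and capillary electrophoresis of labelled fragments. Activity fitted in both directions relative to DMSO baseline.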

[3] = ATG_CMV_CIS: Attagene CIS-FACTORIAL HepG2 Assay for human CMV (Internal Marker) (AID 2282928); conditions: HepG2 CMV promoter reporter, transcription factor profiling; actives raise or lower the signal;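 note: endpoint acts as a background internal control marker rather than a target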
Method in brief: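 CMV internal-marker background readout in transiently transfected HepG2 cells bearing cis-regulated reporter units. Reporter mRNA is measured 24 h after dosing by RT-PCR and capillary electrophoresis, with bidirectional fitting against DMSO.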

[4] = ATG_DR4_LXR_CIS: Attagene CIS-FACTORIAL HepG2 Assay for human Liver X Receptor (LXR), DR4 submotif (AID 2282929); conditions: HepG2 Attagene DR4 cis-reporter, mRNA transcription; actives raise or lower the signal
Method in brief: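 HepG2 cells transiently transfected with cis-promoter-driven multiplexed reporter units (DR4 element) were dosed for 24 h. Reporter mRNA was quantified by RT-PCR, fluorescent primer extension, HpaI digestion and capillary electrophoresis; bidirectional fitting versus DMSO baseline.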

[5] = molecular target: Aryl hydrocarbon receptor (Homo sapiens) (UniProt P35869); experiment: ATG_Ahr_CIS: Attagene CIS-FACTORIAL HepG2 Assay for human Aryl Hydrocarbon Receptor (Ahr) (AID 2282930); conditions: HepG2 AhR cis-factorial reporter transcription; actives raise or lower the signal
Aryl hydrocarbon receptor (Homo sapiens), sequence (P35869 whole entry, looked up): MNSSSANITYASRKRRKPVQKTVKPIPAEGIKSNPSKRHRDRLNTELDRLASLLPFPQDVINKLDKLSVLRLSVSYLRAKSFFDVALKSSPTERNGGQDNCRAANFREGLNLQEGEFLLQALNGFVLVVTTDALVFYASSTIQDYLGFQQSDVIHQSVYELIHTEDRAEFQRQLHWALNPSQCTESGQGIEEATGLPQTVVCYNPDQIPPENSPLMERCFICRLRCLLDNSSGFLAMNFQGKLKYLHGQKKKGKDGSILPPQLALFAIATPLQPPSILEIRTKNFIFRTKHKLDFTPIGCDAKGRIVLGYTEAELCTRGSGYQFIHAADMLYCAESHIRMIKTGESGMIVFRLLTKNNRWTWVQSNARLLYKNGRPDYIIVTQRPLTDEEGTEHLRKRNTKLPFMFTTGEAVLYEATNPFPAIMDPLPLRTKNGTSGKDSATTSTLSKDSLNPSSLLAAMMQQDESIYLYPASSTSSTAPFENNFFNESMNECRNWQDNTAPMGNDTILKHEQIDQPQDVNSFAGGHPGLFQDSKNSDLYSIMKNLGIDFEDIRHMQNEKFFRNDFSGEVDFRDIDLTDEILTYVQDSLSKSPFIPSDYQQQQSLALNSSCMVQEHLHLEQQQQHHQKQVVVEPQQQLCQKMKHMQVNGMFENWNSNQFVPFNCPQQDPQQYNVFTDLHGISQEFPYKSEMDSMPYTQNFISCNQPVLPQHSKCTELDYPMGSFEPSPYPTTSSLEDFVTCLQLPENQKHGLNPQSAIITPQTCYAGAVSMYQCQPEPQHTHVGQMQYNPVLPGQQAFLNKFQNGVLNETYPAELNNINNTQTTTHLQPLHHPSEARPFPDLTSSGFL
Method in brief: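 Reporter mRNA levels, quantified by RT-PCR and fluorescent capillary electrophoresis, reflect endogenous AhR transcriptional activity in HepG2 cells carrying transfected cis-promoter reporter constructs. Readout at 24 h post-dose; gain or loss fitted against DMSO baseline.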

[6] = ATG_AP_1_CIS: Attagene CIS-FACTORIAL HepG2 Assay for human Activator Protein 1 (AP-1) (AID 2282931); conditions: HepG2 Attagene cis-factorial AP-1 reporter mRNA; actives raise or lower the signal
Method in brief: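 HepG2 cells transiently transfected with cis-element-driven multiplex reporter units; 24 h compound exposure. Reporter mRNA quantified by RT-PCR, FAM-labelled fragments resolved by capillary electrophoresis; bidirectional fit versus DMSO baseline.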

[7] = ATG_AP_2_CIS: Attagene CIS-FACTORIAL HepG2 Assay for human Activator Protein 2 (AP-2) (AID 2282932); conditions: HepG2 AP-2 cis-reporter, Attagene transcription factor profiling; actives raise or lower the signal
Method in brief: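 HepG2, transient MRTU transfection, cis-regulated reporters; 24 h compound exposure; RNA isolated, RT-PCR, 6-FAM labelling, HpaI digest, CE fluorescence. DMSO = negative control/baseline, bidirectional fit.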

[8] = ATG_BRE_CIS: Attagene CIS-FACTORIAL HepG2 Assay for human Bone Morphogenetic Protein (BMP) Response Element (BRE) (AID 2282933); conditions: HepG2 BMP response element reporter, Attagene transcription factor profiling; actives raise or lower the signal
Method in brief: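 HepG2 cells transiently transfected with multiplexed cis-element reporter units were dosed with chemical for 24 h. Reporter mRNA was measured by RT-PCR with fluorescent labelling, HpaI digestion and capillary electrophoresis; bidirectional fitting relative to DMSO.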

[9] = molecular target: Transcription factor E2F1 (Homo sapiens) (UniProt Q01094); experiment: ATG_E2F_CIS: Attagene CIS-FACTORIAL HepG2 Assay for human E2F Transcription Factor 1 (AID 2282935); conditions: HepG2 Attagene cis-reporter, E2F reporter RNA transcripts; actives raise or lower the signal
Transcription factor E2F1 (Homo sapiens), sequence (Q01094 whole entry, looked up): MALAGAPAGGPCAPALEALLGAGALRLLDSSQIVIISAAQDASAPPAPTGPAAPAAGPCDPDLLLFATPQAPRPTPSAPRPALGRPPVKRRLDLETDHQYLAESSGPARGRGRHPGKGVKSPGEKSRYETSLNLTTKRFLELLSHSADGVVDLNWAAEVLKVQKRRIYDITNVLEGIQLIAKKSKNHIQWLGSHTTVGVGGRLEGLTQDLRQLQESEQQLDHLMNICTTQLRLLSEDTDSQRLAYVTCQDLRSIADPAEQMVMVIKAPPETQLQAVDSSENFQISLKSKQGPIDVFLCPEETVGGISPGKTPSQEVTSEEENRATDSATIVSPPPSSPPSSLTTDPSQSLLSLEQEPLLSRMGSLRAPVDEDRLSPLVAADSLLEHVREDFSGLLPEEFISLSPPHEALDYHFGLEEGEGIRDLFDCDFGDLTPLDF
Method in brief: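 Cis-element reporter mRNA induction in transiently transfected HepG2, 24 h exposure. Activity fitted in both directions relative to DMSO negative control.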

[10] = ATG_E_Box_CIS: Attagene CIS-FACTORIAL HepG2 Assay for human Enhancer Box (E-box) (AID 2282936); conditions: HepG2 E-box cis-reporter transcription, actives raise or lower the signal
Method in brief: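 Cells: HepG2 (human liver), transient MRTU transfection. Exposure 24 h. RNA → oligo(dT) RT → PCR → 6-FAM label → HpaI → CE. Activity fitted both directions relative to DMSO.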

[11] = ATG_M_61_CIS: Attagene CIS-FACTORIAL HepG2 Assay for M61 Transcription Factor (Internal Marker) (AID 2282937); conditions: HepG2 Attagene CIS-FACTORIAL M61 internal marker reporter; actives raise or lower the signal
Method in brief: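 HepG2 cells transiently transfected with cis-element-driven multiple reporter transcription units, dosed for 24 h. Reporter mRNA measured by RT-PCR, 6-FAM primer-extension labelling, HpaI digestion and capillary electrophoresis; bidirectional fit versus DMSO baseline.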

[12] = ATG_EGR_CIS: Attagene CIS-FACTORIAL HepG2 Assay for human Early Growth Response 1 (EGR1) (AID 2282938); conditions: HepG2 Attagene CIS-FACTORIAL EGR reporter mRNA; actives raise or lower the signal
Method in brief: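 HepG2 cells transiently transfected with cis-promoter-driven multiplexed reporter transcription units; reporter mRNA measured 24 h after compound dosing by RT-PCR, 6-FAM primer extension, HpaI digestion and capillary electrophoresis. Bidirectional fit versus DMSO baseline.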

[13] = ATG_M_19_CIS: Attagene CIS-FACTORIAL HepG2 Assay for M19 Transcription Factor (Internal Marker) (AID 2282939); conditions: HepG2 Attagene CIS-FACTORIAL M19 internal marker reporter; actives raise or lower the signal
Method in brief: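 HepG2 cells transiently transfected with cis-regulated multiple reporter transcription units were dosed for 24 h; reporter mRNA was quantified by RT-PCR, 6-FAM primer-extension labelling, HpaI digestion and capillary electrophoresis, with bidirectional fitting against DMSO baseline.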

[14] = ATG_ERE_CIS: Attagene CIS-FACTORIAL HepG2 Assay for Estrogen Response Element (ERE) (AID 2282940); conditions: HepG2 ERE cis-reporter, Attagene RNA transcript; actives raise or lower the signal
Method in brief: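 HepG2 cells transiently transfected with cis-promoter-driven multiplexed reporter transcription units report endogenous TF activity. After 24 h compound exposure, reporter mRNA is quantified by RT-PCR with capillary electrophoresis fluorescence; bidirectional fitting versus DMSO baseline.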

[15] = ATG_Ets_CIS: Attagene CIS-FACTORIAL HepG2 Assay for human Erythroblast Transformation Specific (ETS) (AID 2282941); conditions: HepG2 ETS cis-reporter transcription, actives raise or lower the signal
Method in brief: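 HepG2 cells transfected with multiple cis-regulated reporter units measuring endogenous ETS-driven transcription, 24 h after dosing. Reporter mRNA quantified by RT-PCR with capillary electrophoresis; bidirectional fit relative to DMSO.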

[16] = molecular target: Hepatocyte nuclear factor 3-beta (Homo sapiens) (UniProt Q9Y261); experiment: ATG_FoxA2_CIS: Attagene CIS-FACTORIAL HepG2 Assay for human Forkhead box A2 (FOXA2) (AID 2282942); conditions: HepG2 cis-reporter transcription factor activity, 24 h; actives raise or lower the signal
Hepatocyte nuclear factor 3-beta (Homo sapiens), sequence (Q9Y261 whole entry, looked up): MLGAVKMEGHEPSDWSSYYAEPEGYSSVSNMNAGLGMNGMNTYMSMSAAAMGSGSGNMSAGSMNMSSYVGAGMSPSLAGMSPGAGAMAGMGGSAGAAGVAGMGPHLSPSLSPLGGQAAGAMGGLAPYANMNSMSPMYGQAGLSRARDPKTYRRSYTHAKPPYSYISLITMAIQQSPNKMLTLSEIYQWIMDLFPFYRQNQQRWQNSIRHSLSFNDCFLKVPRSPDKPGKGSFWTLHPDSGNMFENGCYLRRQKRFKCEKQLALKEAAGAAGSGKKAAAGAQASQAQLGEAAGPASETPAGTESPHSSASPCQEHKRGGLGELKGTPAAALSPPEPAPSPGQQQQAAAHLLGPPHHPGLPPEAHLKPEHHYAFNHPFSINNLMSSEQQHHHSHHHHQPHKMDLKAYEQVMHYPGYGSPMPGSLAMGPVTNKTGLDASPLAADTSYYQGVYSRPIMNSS
Method in brief: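 HepG2 cells transiently transfected with multiple cis-regulated reporter transcription units, dosed for 24 h. Reporter mRNA measured by RT-PCR, 6-FAM labelling, HpaI digestion and capillary electrophoresis; bidirectional fitting against DMSO baseline.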

[17] = ATG_GATA_CIS: Attagene CIS-FACTORIAL HepG2 Assay for human GATA Binding Protein (AID 2282944); conditions: HepG2 GATA cis-element reporter, Attagene multiplex mRNA; actives raise or lower the signal
Method in brief: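 HepG2 cells transiently transfected with multiplexed cis-element reporter units reflecting endogenous transcription factor activity; reporter mRNA measured after 24 h dosing by RT-PCR, 6-FAM labeling, HpaI digestion and capillary electrophoresis. Bidirectional fitting versus DMSO baseline.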

[18] = ATG_GLI_CIS: Attagene CIS-FACTORIAL HepG2 Assay for human Zinc Finger Protein GLI1 (AID 2282945); conditions: HepG2, Attagene cis-factorial reporter mRNA, GLI element; actives raise or lower the signal
Method in brief: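 Bidirectional curve fits relative to DMSO, using reporter mRNA levels from RT-PCR plus capillary electrophoresis. Cells were HepG2 transiently carrying cis-regulated reporter constructs, harvested 24 h after dosing.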

[19] = ATG_FoxO_CIS: Attagene CIS-FACTORIAL HepG2 Assay for human Forkhead box O (FoxO) (AID 2282943); conditions: HepG2 Attagene cis-reporter, FoxO element, mRNA; actives raise or lower the signal
Method in brief: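 Endogenous transcription factor activity read from multiplexed cis-promoter reporter transcripts in transiently transfected HepG2, 24 h after dosing. Reporter RNA measured via RT-PCR plus capillary electrophoresis of FAM-labeled products; gain or loss relative to DMSO.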

Measured: AC50

Nc1ccc(S(=O)(=O)O)c(N)c1
not listed: [19]
inactive: all other assays above

CCCCN
not listed: [19]
inactive: all other assays above

O=C(Nc1ccccc1)c1cc([N+](=O)[O-])ccc1Cl
active: [1] 5.81 µM | [4] 100 µM | [5] 18.4 µM | [6] 100 µM | [8] 49.9 µM | [12] 25.1 µM
not listed: [19]
inactive: all other assays above

O=C(COc1ccc(Cl)cc1)N1CCN(Cc2ccc3c(c2)OCO3)CC1
active: [3] 24.9 µM | [8] 93.6 µM | [12] 32.1 µM
not listed: [15]
inactive: all other assays above

C=C(C)C(=O)O[C@H]1C[C@@H]2CC[C@@]1(C)C2(C)C
active: [3] 148 µM | [4] 26.7 µM | [5] 137 µM | [6] 100 µM | [9] 100 µM | [10] 147 µM | [14] 60.7 µM
not listed: [19]
inactive: all other assays above

CCCCCCCCCC=O
not listed: [19]
inactive: all other assays above

c1ccc2sc(SN(C3CCCCC3)C3CCCCC3)nc2c1
active: [3] 8.13 µM | [5] 49.1 µM | [6] 11.9 µM
not listed: [17]
inactive: all other assays above

O=Cc1ccc(F)cc1
not listed: [17]
inactive: all other assays above

O=C(O)CCCCCCCCCCC(=O)O
not listed: [19]
inactive: all other assays above

Nc1cc(Cl)c(O)c(Cl)c1
active: [3] 186 µM | [12] 136 µM | [19] 135 µM | [18] 157 µM
not listed: [17]
inactive: all other assays above

Cc1ccc(Nc2ccc(O)c3c2C(=O)c2ccccc2C3=O)cc1
active: [10] 20.3 µM
not listed: [19]
inactive: all other assays above

CCCC(=O)C(C)=O
inactive: all assays above

CC(C)=CCO
not listed: [17]
inactive: all other assays above

CC1(C)[C@H](C(=O)OCc2cccc(Oc3ccccc3)c2)[C@@H]1C=C(Cl)Cl
not listed: [19]
inactive: all other assays above
